Screening results: PubChem, National Center for Advancing Translational Sciences (NCATS)
Cycloheximide cs: affects cycloheximide protein synthesis inhibition readout, counter-screen; cell reporter, cycloheximide protein synthesis inhibition counterscreen; max response, %; 300,000 compounds, 12% hits; AID 2314; in the data active = max response mostly above about 13%, no sharp cut-off; inactive = mostly below about 14%; note: read at 38.3 µM for the half of the compounds with a filed dose
LmPK inh: blocks Leishmania mexicana pyruvate kinase activity. Q27686. purified LmPK, Kinase-Glo ATP luminescence, 1 h. Potency, µM (series often up to 57.5 µM), most hits filed as inhibitors. 290,000 compounds, 0.37% hits
Target sequence (Q27686 whole entry, looked up): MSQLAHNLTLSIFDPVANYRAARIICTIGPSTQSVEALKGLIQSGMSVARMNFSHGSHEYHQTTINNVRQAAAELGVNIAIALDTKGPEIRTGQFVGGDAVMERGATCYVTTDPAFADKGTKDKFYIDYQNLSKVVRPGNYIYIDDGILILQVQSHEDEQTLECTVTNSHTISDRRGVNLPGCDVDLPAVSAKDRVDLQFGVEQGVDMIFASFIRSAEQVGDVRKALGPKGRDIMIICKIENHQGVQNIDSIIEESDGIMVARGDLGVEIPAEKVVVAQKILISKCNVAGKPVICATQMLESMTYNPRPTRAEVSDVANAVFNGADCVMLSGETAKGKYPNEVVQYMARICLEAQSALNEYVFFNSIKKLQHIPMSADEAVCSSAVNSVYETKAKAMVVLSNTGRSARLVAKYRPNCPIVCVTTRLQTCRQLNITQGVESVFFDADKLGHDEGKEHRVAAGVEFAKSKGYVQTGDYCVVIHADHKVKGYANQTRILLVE
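ATP generated from ADP (0.1 mM) and PEP (0.5 mM) by 0.1 nM LmPK over 1 h at room temperature (pH 7.2 imidazole buffer) was detected by coupled luciferase luminescence. Values were normalized to uninhibited and no-enzyme wells.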
Pf growth 96h: P. falciparum growth inhibition at 96 hour, primary screen for plastid delayed-death inhibitors; 320,000 compounds, 6.9% hits; P. falciparum luciferase reporter growth, 96 h; Potency, µM (doses to about 28.7 µM), actives largely listed as inhibitors; AID 504834
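P. falciparum expressing integrated firefly luciferase grown in erythrocytes (2% hematocrit, 0.05% parasitemia final) with compounds for 96 hours at 37 C, 5% CO2. Growth inhibition read as loss of luminescence after adding luciferase detection reagent.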
Pf growth 48h: inhibits P. falciparum growth in the first generation, 48 h | P. falciparum luciferase growth in erythrocytes, 48 h | Potency, µM (doses to about 28.7 µM), usual class: inhibitors | 310,000 compounds, 5.9% hits
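A one-generation exposure of luciferase-tagged malaria parasites in RPMI 1640/Albumax erythrocyte culture, 37 C and 5% CO2. Inhibition is inferred from decreased luminescence after adding detection reagent.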
Shiga inhibitor: Shiga toxin inhibition. 290,000 compounds, 9.2% hits. AID 2315. inhibition, % at 38.7 µM. Vero cells, Shiga toxin protein synthesis inhibition reporter; in the data active = inhibition mostly above about 28%, no sharp cut-off; inactive = mostly below about 43%
Numbers stand for hits; 0 = inactive; ? = inconclusive; - = not tested or not shown; [ ] = remark or other dose. Shown are actives, neighbours in structure and some others; about 22% of the full set was active somewhere. Unless noted, calls come from the whole dose curve; as a rule, active = well fitted inhibition curve with a large enough effect; inconclusive = small, poorly fitted or top-dose-only effect, or another doubt; inactive = no such curve, though single readings can be large or run the other way.

SMILES	Cycloheximide cs	LmPK inh	Pf growth 96h	Pf growth 48h	Shiga inhibitor
O=C(NN1c2ccccc2CCc2ccccc21)c1ccccc1Br	0	0	12µM	?	0
S=C(NCCc1ccccc1)Nc1ccc(Br)cc1	53	0	0	0	0
C=CCNC(=O)Nc1ccc(Cl)cn1	0	0	0	0	0
C=Cn1c(C(=O)O)cc(CC)c1-c1ccccc1	0	0	1.5µM	0	0
Oc1cccc(C=NCc2ccccc2)c1	0	0	-	0	0
CCOC(=O)c1c(NC(=O)CN2C(=O)NC(C)(c3ccccc3)C2=O)sc(C)c1C (configuration not stated)	0	0	?	0	0
CC(C)c1ccc(-c2nc3ccccc3s2)cc1	0	?	?	0	0
Cc1cc(-c2ccc(Cl)cc2)n2nc(C)cc2n1	0	0	10µM	0	0
CCNc1nnc(SCC(=O)N2c3ccccc3NC(=O)CC2C)s1 (configuration not stated)	-	-	?	0	-
CC(C)(C)C(=O)Nc1cc2nn(-c3ccccc3)nc2cc1Cl	47.5	?	0	-	86.3
C[C@H]1Cc2c(COc3ccccc3)nc3c(c2CO1)CN(S(=O)(=O)c1ccc(Cl)c2nonc12)CC3	-	0[11.5 µM]	-	-	-
Nc1nc(NCCCN2CCOCC2)nc(Nc2ccc(F)cc2)c1[N+](=O)[O-]	0	0	?	13µM	0
CCCC(=O)N(c1ccc(OCC)cc1)S(=O)(=O)c1ccc2c3c(cccc13)C(=O)N2C	0	0	?	?	0
COc1ccc(NC(=O)c2ccco2)cc1N	64.7	0	8.28µM	0	65.5
CSc1cccc(N2CC(C(=O)N(Cc3nnc(-c4ccccc4Cl)o3)C3CC3)CC2=O)c1 (configuration not stated)	0	0	0	?	0
COc1ccc(-n2nc(C(=O)NCc3ccco3)c3ccccc3c2=O)cc1	0	0	3.3µM	-	0
CC(C)(O)C(=O)N/N=C\c1ccc(OC/C=C/c2ccccc2)cc1	32.3	0	?	0	0
COC(=O)CC1C(=O)NCCN1C(=O)CSc1nnc(Nc2ccc(C)cc2)s1 (configuration not stated)	0	0	7.4µM	-	0
CCc1ccc(OCC(=O)NNCC(=O)Nc2ccc(OC)cc2)cc1	-	-	0	0	-
Cc1ccsc1C1CC(=O)OC2=C1C(=O)CC(C)(C)C2 (configuration not stated)	0	0	0	0	0
Cn1c(=N)n(CC(=O)O)c2ccccc21	0	0	0	0	0
O=C(COc1ccc(-c2ccccc2)cc1)N1CCN(S(=O)(=O)Cc2ccccc2)CC1	0	0	0	-	0
CCC(=O)NC(=S)Nc1ccc(NC(=S)NC(=O)c2ccccc2)cc1	0	0	0	0	0
C[C@H](NC(=O)CNC(=O)[C@@H](NC(=O)[C@H](Cc1ccccc1)NC(=O)CNC(=O)CNC(=O)[C@@H](N)Cc1ccccc1)[C@@H](C)O)C(=O)N[C@@H](CCCN=C(N)N)C(=O)N[C@@H](CCCCN)C(=O)N[C@@H](CO)C(=O)N[C@@H](C)C(=O)N[C@@H](CCCN=C(N)N)C(=O)N[C@@H](CCCCN)C(N)=O	0	-	-	-	0
Cn1c(=O)n(CCOc2ccc([N+](=O)[O-])cc2)c2ccccc21	26	0	0	0	67
SMILES	Cycloheximide cs	LmPK inh	Pf growth 96h	Pf growth 48h	Shiga inhibitor
COc1ccc(NC(=S)NNC(=O)c2cccs2)cc1	26.5	0	0	0	45.9
Cc1ccc(-n2nc3c(=O)n(CC(=O)NCCc4ccccc4C)nc(C)c3c2C)cc1	0	0	0	?	0
CN(C)C(CNC(=O)c1ccc(Br)cc1)c1ccco1 (configuration not stated)	0	0	0	0[0.00184 µM]	0
COC(=O)/C=C1/S/C(=N/NC(=O)c2ccccc2OC)NC1=O	0	0	11.7µM	?	0
CCc1ccc(CN2CCN(C(=O)Cc3ccccc3)CC2)cc1	0	0	0	0	0
COc1ccc(S(=O)(=O)N2CCCCC2)cc1NC(=O)c1cncc(Br)c1	-	-	0	0	-
O=C(Cc1c(F)cccc1Cl)Nc1ccc(S(=O)(=O)NCC2CCCO2)cc1 (configuration not stated)	0	0	0	0	0
NC(=O)NC(CC(=O)NCc1ccc2c(c1)OCO2)c1ccccc1Cl (configuration not stated)	0	0	0	0	0
Cc1ccc(-n2cc3c(=O)n(C)c(=O)n(C)c3c2)cc1C	21.3	0	0[5.75 µM]	0	0
CC(C)=NNc1nc(-c2ccc([N+](=O)[O-])cc2)cs1	22.0	0	0	0	18.3
C=CCSC1=C(C#N)C(c2ccc(OCC)cc2)CC(=O)N1 (configuration not stated)	0	0	7.4µM	-	0
COC(C[C@@H](O)[C@@H](C)[C@@H](O)COCc1ccccc1)OC	0	0	0	0	0
COc1cccc(C(=O)Nc2cc3c(cc2N2CCCC2)n(C)c(=O)n3C)c1	0	0	11.7µM	0	0
Cc1nc2ccc(NC(=O)c3cc(S(=O)(=O)N4CCOCC4)ccc3C)cc2s1	0	0	9.3µM	-	0
Clc1ncccc1-c1nc2ccccc2s1	34.4	0	0	0	105.9
COc1ccc(NC(=O)CCC(=O)Nc2nnc(C(F)(F)F)s2)c(OC)c1	0	0	0	-	0
COc1ccc(CNC(=O)C2CCC(=O)N(CCCN3CCCC3=O)C2)cc1 (configuration not stated)	0	0	?	0	0
CN(CCc1cnn(C)c1)C(=O)CCc1nnc(CCCc2ccccc2)o1	17	0	?	0	36
COc1ccc2c(c1)CCc1c(C(=O)NC3CCCCC3)noc1-2	45	0	0	0	59
C[N+](C)(CCOc1ccccc1)Cc1ccccc1 (tested in a mixture with another compound)	0	0	0	10µM	0
Cc1c(C(=O)N2CCc3ccccc3C2)oc2ccc(S(=O)(=O)N3CCCCCC3)cc12	0	0	?	?	0
Cc1ccc(CCNC(=O)C23CN(Cc4ccccc4)CC2C(c2ccc([N+](=O)[O-])cc2)=NO3)cc1 (configuration not stated)	0	0	?	?	0
O=C(C[n+]1cc(-c2ccc(Cl)cc2)n2c1CCC2)Nc1nc(-c2ccccc2)cs1	0	0	?	?	0
CCNc1nnc(CSc2nc3ccccc3s2)s1	36.8	0	0	0	59.7
c1ccc(-c2ccc(-c3csnn3)cc2)cc1	33.1	0	0	0	56.6
SMILES	Cycloheximide cs	LmPK inh	Pf growth 96h	Pf growth 48h	Shiga inhibitor
O=C(Nc1ccn(Cc2c(F)c(F)cc(F)c2F)n1)c1cccc(Cn2cc([N+](=O)[O-])cn2)c1	0	0	9.3µM	-	0
CCOC(=O)CSC1=Nc2ccccc2C2=NC(CC(=O)NCc3ccc4c(c3)OCO4)C(=O)N12 (configuration not stated)	0	0	0	4.1µM	0
O=C(Nc1nnc(COc2ccccc2)s1)c1ccco1	0	0	-	0	0
Cc1nn(C(C)C(=O)NCCCN2CCCC2)c(=O)c2nn(-c3ccccc3)c(C)c12 (configuration not stated)	0	0	?	0	0
O=C(COC(=O)CSc1ccc2ccccc2c1)NCc1ccc2c(c1)OCO2	0	0	0	0	0
CCOC(=O)C1CCCN(C2=C(NS(=O)(=O)c3ccc(Br)cc3)C(=O)c3ccccc3C2=O)C1 (configuration not stated)	0	0	2.9µM	5.2µM	0
C/C(=N\N=C\c1ccccc1F)c1nnn(-c2nonc2N)c1C	16.1	0	0	0	80.3
CCN(c1cccc(C)c1)c1nc2ccsc2c(=O)s1	0	0	8.3µM	0	0
CN(C)CCCn1c(N)c(S(=O)(=O)c2ccccc2)c2nc3ccccc3nc21	0	0	0	0	0
O=C(O)c1ccc(Cn2cc(/C=C\[N+](=O)[O-])c3ccccc32)o1	0	0	0	0	0
O=C(CN(C(=O)Cn1nnc(-c2cccs2)n1)c1ccc2c(c1)OCCO2)NCC1CCCO1 (configuration not stated)	0	0	?	0	0
C(=C\c1ccco1)/c1nc2ccccc2[nH]1	50	?	0	0	70
COc1ccc(CCNC(=O)NC23CC4CC(CC(C4)C2)C3)cc1OC	0	0	0	?	0
COc1cc(-c2c(-c3cccc(C)c3)oc3ccccc23)cc(OC)c1OC	0	0	9.3µM	?	0
CCc1ccc(NC2=NCC(=O)N2c2ccc3c(c2)OCCO3)cc1	0	0	-	0	0
COc1cccc(CN2CCNC(=O)C2CC(=O)NCC(C)(C)N2CCOCC2)c1OC (configuration not stated)	0	0	10.4µM	0	0
